Most compounds without a hit are left out; they make up all but 19% or so of the library.
HT1080 IDH1KD tx – qHTS for induction of synthetic lethality in tumor cells producing 2HG: qHTS for the HT-1080-IDH1KD cell line. AID 686971, 2013. Potency, µM (doses to about 46.1 µM), without a hit: at the highest dose activity, negative = toxicity, hits mostly cytotoxic. 2% of 360,000 active. HT-1080 IDH1 knockdown viability, ATP luminescence, 48 h;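 also: potency is read from the fitted curve at half-maximal effect; 0% = DMSO wells and -100% = cell-free medium wells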
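Luminescent ATP read-out (CellTiter-Glo, 10 min at room temperature) after 48 h compound exposure at 37 °C gave viability of IDH1-knockdown HT-1080 cells. Activity was normalised to DMSO and cell-free wells, then fitted as concentration-response curves.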
IL-1B inflam inh – qHTS for Inhibitors of Inflammasome Signaling: IL-1-beta AlphaLISA Primary Screen. 4.7% of 360,000 active. activity change, % at 57.5 µM. AID 743279, 2014. THP-1 LPS/ATP IL-1B secretion, AlphaLISA, 16 h; active compounds read low; in the data active = activity change below about -50%; inconclusive = mostly about -30% to -49%
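Secreted IL-1B measured by AlphaLISA bead assay after 16 h compound exposure of THP-1 cells; compounds (final up to 57.5 uM) added 1 h before LPS (250 ng/mL) and ATP (1.25 mM) stimulation; lower signal means less secretion.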
DT40 TDP1 CPT – qHTS for Inhibitors of human tyrosyl-DNA phosphodiesterase 1 (TDP1): qHTS in cells in presence of CPT. 12% of 420,000 active. chicken DT40 Tdp1-/-;hTDP1 cells + 20 nM CPT, ATP luminescence, 48 h. Potency, µM (titrated, usually from 46.2 µM), inactives show at the highest dose activity change, negative = growth inhibition, hits mostly inhibitors; also: potency is read from the fitted curve at half-maximal effect; nearly all actives have a fitted effect of over 55% in size
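Chicken DT40 Tdp1-/- cells complemented with human TDP1, 400 cells/well, exposed to compounds plus 20 nM camptothecin for at least 48 h at 37 C; viability read as ATP content by CellTiter-Glo luminescence.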
HT1080-NT tox – qHTS for induction of synthetic lethality in tumor cells producing 2HG: qHTS for the HT-1080-NT fibrosarcoma cell line. HT-1080-NT fibrosarcoma viability, CellTiter-Glo ATP luminescence, 48 h. Potency, µM (titrated, usually from 46.1 µM), for the others: at the highest dose activity, negative = less viability, hits mostly cytotoxic. 1.6% of 360,000 active;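 also: NT is the 2HG producing partner of a matched IDH1 knockdown line; potency is read from the fitted curve at half-maximal effect; 0% = DMSO-treated cells and -100% = media-only wells without cells; nearly all actives have a fitted effect of over 55% in size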
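Compounds were tested in concentration-response format on HT-1080-NT cells for 48 hours at 37 degrees C. Cell viability came from CellTiter-Glo luminescence; curves were classified by r2, response magnitude and activity.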
TDP1 cell noCPT – qHTS for Inhibitors of human tyrosyl-DNA phosphodiesterase 1 (TDP1): qHTS in cells in absence of CPT | 15% of 420,000 active | Potency, µM (titrated, usually from 46.2 µM), for inactives: at the highest dose activity change, negative = growth inhibition, most hits filed as inhibitors | DT40 Tdp1-/- hTDP1 cells, no CPT, ATP luminescence, 48 h; also: potency is read from the fitted curve at half-maximal effect; nearly all actives have a fitted effect of over 55% in size
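DT40 Tdp1-/-;hTDP1 cells, no CPT (DMSO vehicle only), 400 cells/well; compounds pin-transferred; ≥48 hr, 37 °C; CellTiter-Glo 30 min RT dark, luminescence read.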
An asterisk follows results filed as active; [ ] = another dose, or the depositor's remark. Unless noted, calls follow the shape of the dose curve; as a rule, active = well fitted curve in the direction sought with a large enough effect; inconclusive = small, poorly fitted or top-dose-only effect, or another doubt; inactive = no such curve, though single readings can be large; an effect the other way counts as inactive or inconclusive. Unless noted, % is scaled to controls: 0 for no effect and ±100 for the full control effect.

Results for CCN(CC)C(=O)c1cccc(NC(=O)c2cc(C3CC3)nc3c2cnn3C(C)C)c1 ?
HT1080 IDH1KD tx: 0.0%; IL-1B inflam inh: -4.3; DT40 TDP1 CPT: inconclusive; HT1080-NT tox: -0.4%; TDP1 cell noCPT: inconclusive

Results for O=C(NCCC1CCCCN1S(=O)(=O)c1ccccc1)C(=O)Nc1ccc(F)cc1F (configuration not stated) ?
HT1080 IDH1KD tx: -19.5%; IL-1B inflam inh: inconclusive; DT40 TDP1 CPT: 18.4µM*; HT1080-NT tox: -10.0%; TDP1 cell noCPT: 18.4µM*

Results for O=C(c1ccc(C(F)(F)F)cc1)C1CCCN(C(=O)c2cnccn2)C1 (configuration not stated) ?
HT1080 IDH1KD tx: 5.0%; IL-1B inflam inh: 9.9; DT40 TDP1 CPT: inconclusive; HT1080-NT tox: 8.3%; TDP1 cell noCPT: inconclusive

Results for Cc1ccc(NC(=O)c2cc(S(=O)(=O)N3CCC(C)CC3)cn2C)cc1Cl ?
DT40 TDP1 CPT: -13.9%; TDP1 cell noCPT: -12.5%

What do the screens show for `CCOCCn1ccc2c(OCC(=O)Nc3ccc(OC)cc3OC)cccc2c1=O`?
HT1080 IDH1KD tx: -7.0%; IL-1B inflam inh: 0.1; DT40 TDP1 CPT: -22.9%; HT1080-NT tox: -3.1%; TDP1 cell noCPT: inconclusive

What do the screens show for `COc1ccc(S(=O)(=O)N2CCC3(CC2)CC(=O)c2ccccc2O3)cc1C`?
HT1080 IDH1KD tx: 6.0%; IL-1B inflam inh: 17.0; DT40 TDP1 CPT: -25.7%; HT1080-NT tox: 5.2%; TDP1 cell noCPT: -12.4%

Results for COC(=O)NC(=S)Nc1ccc(Oc2ccc(Cl)cc2Cl)c(Cl)c1 ?
HT1080 IDH1KD tx: 20.6µM*; IL-1B inflam inh: 47.8; DT40 TDP1 CPT: 9.2µM*; HT1080-NT tox: 16.4µM*; TDP1 cell noCPT: 4.61µM*

What do the screens show for `COc1ccc(C)cc1-n1nnnc1SCc1cc(=O)n2cc(C)ccc2n1`?
HT1080 IDH1KD tx: -15.9%; IL-1B inflam inh: -28.2; DT40 TDP1 CPT: 8.2µM*; HT1080-NT tox: -1.6%; TDP1 cell noCPT: 7.31µM*

What do the screens show for `COc1ccc(OC)c(NC(=S)NCCC(c2ccccc2)c2ccccc2)c1`?
HT1080 IDH1KD tx: -14.7%; IL-1B inflam inh: -3.2; DT40 TDP1 CPT: inconclusive; HT1080-NT tox: -8.7%; TDP1 cell noCPT: 14.6µM*

How did CCn1c(SCc2ccc(C(=O)Nc3cc(C)cc(C)c3)cc2)nnc1-c1ccncc1 do in these assays?
HT1080 IDH1KD tx: -24.2%; IL-1B inflam inh: -65.1*; DT40 TDP1 CPT: inconclusive; HT1080-NT tox: -13.8%; TDP1 cell noCPT: inconclusive

What do the screens show for `COC(=O)C1=CN(c2ccc(OC)cc2)C(N)=C(C#N)C1c1ccc(OC)cc1` (configuration not stated)?
HT1080 IDH1KD tx: -15.2%; IL-1B inflam inh: inconclusive; DT40 TDP1 CPT: 10.3µM*; HT1080-NT tox: -17.2%; TDP1 cell noCPT: inconclusive

How did CCOC(=O)c1c(-c2ccc(OC)cc2)csc1NC(=O)CCN1C(=O)c2ccccc2C1=O do in these assays?
HT1080 IDH1KD tx: 9.8%; IL-1B inflam inh: -17.8; DT40 TDP1 CPT: 16.4µM*; HT1080-NT tox: 9.4%; TDP1 cell noCPT: inconclusive

Results for CCCN(Cc1cc2cc(C)ccc2[nH]c1=O)C(=O)c1cccc(OC)c1 ?
HT1080 IDH1KD tx: -14.4%; IL-1B inflam inh: inconclusive; DT40 TDP1 CPT: inconclusive; HT1080-NT tox: -13.4%; TDP1 cell noCPT: inconclusive

Results for COc1ccccc1NC(=O)c1nc(SCc2ccc(F)cc2)ncc1Cl ?
DT40 TDP1 CPT: -20.1%; TDP1 cell noCPT: -9.9%

How did CC(C)(C)OC(=O)CNC(=O)c1[nH]cnc1C(=O)N[C@@H](CCCCNC(=O)OC(C)(C)C)C(=O)OC(C)(C)C do in these assays?
HT1080 IDH1KD tx: -2.6%; IL-1B inflam inh: inconclusive; DT40 TDP1 CPT: inconclusive; HT1080-NT tox: -7.4%; TDP1 cell noCPT: inconclusive

How did CN(C)c1ncnc2ccc(-c3ccoc3)cc12 do in these assays?
DT40 TDP1 CPT: 18.4µM*; TDP1 cell noCPT: inconclusive

Results for COc1ccc(-c2coc3c(C(=O)NCc4ccc(OC)c(OC)c4)cccc23)c(C)c1 ?
HT1080 IDH1KD tx: 4.11µM*; IL-1B inflam inh: -20.6; DT40 TDP1 CPT: 8.2µM*; HT1080-NT tox: inconclusive; TDP1 cell noCPT: 6.51µM*

What do the screens show for `COc1cccc(Oc2cn[nH]c2-c2ccc(OCC(=O)NN)cc2O)c1`?
HT1080 IDH1KD tx: -0.6%; IL-1B inflam inh: -3.4; DT40 TDP1 CPT: inconclusive; HT1080-NT tox: -14.3%; TDP1 cell noCPT: inconclusive

How did CCCN(CC(=O)Nc1ccccc1C)C(=O)C1CCN(c2ncnc3sc(C)c(C)c23)CC1 do in these assays?
HT1080 IDH1KD tx: -17.9%; IL-1B inflam inh: -13.7; DT40 TDP1 CPT: 20.6µM*; HT1080-NT tox: -11.6%; TDP1 cell noCPT: 10.3µM*

How did O=C(NCCCN1CCCC1)c1ccc2c(c1)N(Cc1cccc(Cl)c1)C(=O)c1ccccc1S2(=O)=O do in these assays?
HT1080 IDH1KD tx: -0.6%; IL-1B inflam inh: -9.8; DT40 TDP1 CPT: inconclusive; HT1080-NT tox: -2.1%; TDP1 cell noCPT: inconclusive

Results for CCCNCC1C(Oc2ccc(Cl)cc2Cl)C(=O)N1c1cccc(C)c1C (configuration not stated) ?
HT1080 IDH1KD tx: inconclusive; IL-1B inflam inh: -53.1*; DT40 TDP1 CPT: inconclusive; HT1080-NT tox: inconclusive; TDP1 cell noCPT: 18.4µM*

How did COc1ccc(-c2onc(C)c2C)cc1S(=O)(=O)N1c2ccccc2CC1C (configuration not stated) do in these assays?
DT40 TDP1 CPT: 23.1µM*; TDP1 cell noCPT: inconclusive

How did COCCNC(=O)C1CCN(S(=O)(=O)c2c(C)noc2/C=C/c2cccs2)CC1 do in these assays?
HT1080 IDH1KD tx: 13.1%; IL-1B inflam inh: -19.8; DT40 TDP1 CPT: -18.5%; HT1080-NT tox: 12.3%; TDP1 cell noCPT: 14.8%

What do the screens show for `COc1ccc(CNC(=O)Cc2coc3ccc(C)cc23)cc1`?
DT40 TDP1 CPT: -5.1%; TDP1 cell noCPT: -19.9%

What do the screens show for `CCN(CC)C(=O)C1CCCN(Cc2ccccc2)C1` (configuration not stated)?
HT1080 IDH1KD tx: -2.4%[9.24 µM]; IL-1B inflam inh: -13.1; DT40 TDP1 CPT: inconclusive; HT1080-NT tox: 6.3%; TDP1 cell noCPT: -2.3%
